The target of this assay is Trypsin (Sus scrofa) (UniProt P00761). In words: porcine trypsin inhibitors, dose response, selectivity assay for Rce1 protease inhibitor project, biochemical, quenched peptide fluorescence, cherry-pick (AID 488789).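 Further: more negative means stronger trypsin inhibition.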 The following applies: quenched peptide cleavage fluorescence; series mostly up to 10 µM.

SMILES strings stand for the structures. Entries with a potency or affinity are not part of this list. Results filed as inconclusive are left out. Activity calls are given as the source filed them.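 How the source made its calls: active means samples whose fitted half-maximal inhibition concentration is no more than ten times the top valid dose tested; inconclusive means flat response between -70 and -30, or invalid curve fit; inactive means flat within 30 of zero, potency above limit, or signal rising.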

Trypsin (Sus scrofa), sequence (P00761 whole entry, looked up): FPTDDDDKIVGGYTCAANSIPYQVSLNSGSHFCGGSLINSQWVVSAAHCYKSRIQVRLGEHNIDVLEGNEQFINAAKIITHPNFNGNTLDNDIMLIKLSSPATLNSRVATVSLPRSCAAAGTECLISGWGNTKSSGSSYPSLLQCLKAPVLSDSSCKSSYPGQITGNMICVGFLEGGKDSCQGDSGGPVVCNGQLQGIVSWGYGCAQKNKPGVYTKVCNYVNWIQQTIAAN

`N=c1c(C(=O)NCc2ccc(F)cc2)cc2c(=O)n3ccccc3nc2n1Cc1cccnc1`: the result was inactive. Turning to `O=C(COC(=O)c1ccccc1Cc1ccccc1)NC1CCS(=O)(=O)C1` (stereo not drawn), the molecule was called inactive. In the case of `COc1cccc2sc3ccc(C#CC4(O)CCCCC4)cc3c(=O)c12` it was “inactive”; in that of `CN1CCN(C(=O)c2ccc(-c3cccs3)s2)CC1`, “inactive”; in that of `CC(=O)c1c(C)[nH]c(C(=O)OCc2ccc(Br)cc2)c1C`, “inactive”. Under `COc1cccc(/C=N/NC(=O)c2nnn(-c3nonc3N)c2C(C)C)c1OCc1ccc(F)cc1` stands “inactive”; under `Cc1nc(N2CCOCC2)c2c(C)c(C(=O)Nc3ccccc3C(F)(F)F)sc2n1`, “inactive”. `Cc1cccc(OCCN2C(=O)C(=O)c3cc(C)ccc32)c1`: the call was inactive.

For the origin of these results see PubChem BioAssay AID488789 (Broad Institute, 2010).
